Inconclusive results are not listed. Active and inactive are the calls of the source. The calls were made as follows: active = hit-call score of the fitted dose curve at least 0.9, where 1 is the maximum; inconclusive = response in the unintended direction; inactive = score below 0.9.
Legend:
[1] = biological target: rat Peripheral-type Benzodiazepine Receptor (PBR), Tspo (gene 24230) (UniProt P16257); assay: NVS_MP_rPBR: NovaScreen (NVS) Membrane Protein Assay for rat Peripheral-type Benzodiazepine Receptor (PBR) (AID 2283335)
In short: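 Rat kidney membranes; radioligand binding with displacement, filter-based scintillation counting, 1 h incubation. Primary screen in duplicate at 25 uM, actives followed in concentration series; loss of binding vs DMSO.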

[2] = biological target: bovine Estrogen Receptor (ER), ESR1 (gene 407238) (UniProt P49884); assay: NVS_NR_bER: NovaScreen (NVS) Nuclear Receptor Binding Assay for bovine Estrogen Receptor (ER) (AID 2283345);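 also: actives lower the bound radioligand count which means they displace the ER ligand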
In short: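 Cell-free radioligand binding with bovine uterine membrane extracts, read 18 hours after dosing by scintillation counting. Loss of signal versus DMSO baseline indicates displacement. Primary screen run in duplicate at 25 uM, actives followed in concentration series.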

[3] = biological target: Estrogen receptor (Homo sapiens) (UniProt P03372); assay: OT_ER_ERaERa_1440: Odyssey Thera (OT) 24-hour HEK293T Protein-Complementation Assay for Estrogen Receptor-alpha/-alpha Homodimer (AID 2283349);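 also: hits raise fluorescence above DMSO for agonists and antagonists alike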
In short: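 Protein-fragment complementation between two human ERα ligand-binding domains (aa 310-547) in stably transfected HEK293T cells was monitored after 24 h treatment, using fluorescence intensity relative to vehicle controls.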

[4] = biological target: Estrogen receptor (Homo sapiens) (UniProt P03372); assay: OT_ER_ERaERa_0480: Odyssey Thera (OT) 8-hour HEK293T Protein-Complementation Assay for Estrogen Receptor-alpha/-alpha Homodimer (AID 2283351);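 also: rise in fluorescence from reassembled reporter fragments on ERα LBD homodimer in nucleus or whole cell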
In short: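 HEK293T, stable ERα LBD (aa 310-547) PCA homodimer; 8 h compound exposure; fluorescence intensity, laser scanning cytometer; positive fitting direction, DMSO baseline.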

[5] = biological target: Androgen Receptor/SRC-1 Co-activator, AR (gene 367) (UniProt P10275); assay: OT_AR_ARSRC1_0960: Odyssey Thera (OT) 16-hour HEK293T Protein-Complementation Assay for Androgen Receptor/SRC-1 Co-activator (AID 2283353);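 also: actives raise the signal above DMSO so potency reflects increased AR and SRC-1 complex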
In short: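 Split-Venus PCA, AR/SRC-1 fusions, stable HEK293T; 16 h compound exposure; imaged at 488 and 635 nm; N/C ratio (488 nm channel), min 400 cells/image; positive-direction fit, DMSO baseline.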

[6] = biological target: Androgen Receptor/SRC-1 Co-activator, AR (gene 367) (UniProt P10275); assay: OT_AR_ARSRC1_0480: Odyssey Thera (OT) 8-hour HEK293T Protein-Complementation Assay for Androgen Receptor/SRC-1 Co-activator (AID 2283354);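 also: hits raise the complementation signal above DMSO so AC50 marks enhancers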
In short: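 Measures AR/SRC-1 binding by Venus YFP fragment complementation in HEK293T stable lines at 8 h post-dose. Imaging quantifies the 488nm nucleus/cytoplasm ratio in ≥400 cells; DMSO defines baseline.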

NCBI gene 100848466 = assay: NVS_NR_bPR: NovaScreen (NVS) Nuclear Receptor Binding Assay for bovine Progextron Receptor (PR) (AID 2283343)
In short: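 Membranes from bovine uterus; radiolabelled ligand plus test chemical; 18 h; scintillation read-out. Activity = signal loss vs DMSO. Primary: 25 uM, duplicate; secondary: concentration series.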

[7] = biological target: rat Mineralocorticoid Receptor (MR), Nr3c2 (gene 25672) (UniProt P22199); assay: NVS_NR_rMR: NovaScreen (NVS) Nuclear Receptor Binding Assay for rat Mineralocorticoid Receptor (MR) (AID 2283355)
In short: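 Adrenalectomized rat brain supernatant was dosed with test chemical, then radioligand binding was measured by scintillation counting at 24 h. Initial testing ran in duplicate at 25 uM, followed by concentration series for actives.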

[8] = biological target: T1, Estrogen receptor (Homo sapiens) + Estrogen receptor beta (Homo sapiens) (UniProt P03372+Q92731); assay: OT_ER_ERaERb_0480: Odyssey Thera (OT) 8-hour HEK293T Protein-Complementation Assay for Estrogen Receptor-alpha/-beta Heterodimer (AID 2283352)
In short: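 HEK293T protein-fragment complementation assay of ER-alpha/ER-beta LBD heterodimerisation, read 8 h after dosing. Mean nuclear/cytoplasmic fluorescence intensity measured by laser scanning cytometry; gain of signal fitted relative to DMSO.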

[9] = biological target: T1, Estrogen receptor (Homo sapiens) + Estrogen receptor beta (Homo sapiens); assay: OT_ER_ERaERb_1440: Odyssey Thera (OT) 24-hour HEK293T Protein-Complementation Assay for Estrogen Receptor-alpha/-beta Homodimer (AID 2283356);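 also: heteromer of ER alpha and ER beta binding domains; hits raise reporter fluorescence and both agonists and antagonists give an increase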
In short: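 HEK293T stably expressing a PCA of ER alpha LBD (aa 310-547) and ER beta LBD (aa 263-489). After 24 h compound exposure, mean fluorescence intensity in nucleus (agonists) or nucleus and cytoplasm (antagonists) measured by laser scanning cytometry versus vehicle.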

[10] = biological target: Estrogen receptor beta (Homo sapiens) (UniProt Q92731); assay: OT_ER_ERbERb_0480: Odyssey Thera (OT) 8-hour HEK293T Protein-Complementation Assay for Estrogen Receptor-beta/-beta Homodimer (AID 2283357);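 also: active means signal gain over DMSO baseline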
In short: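 Cells (HEK293T, stable ER-beta LBD PCA pair) are treated 8 hours, fixed and Draq5-stained; signal is fluorescence intensity increase relative to vehicle, fitted in the gain direction.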

[11] = biological target: chimpanzee Androgen Receptor (AR), AR (gene 747460) (UniProt O97775); assay: NVS_NR_cAR: NovaScreen (NVS) Nuclear Receptor Binding Assay for chimpanzee Androgen Receptor (AR) (AID 2283346);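 also: radioligand displacement from AR measured by scintillation counting in a cell-free assay; a loss of bound radioligand signal versus DMSO counts as binding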
In short: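 Cell-free competition binding with insect-cell (Sf9/Sf21) extracted chimpanzee AR; scintillation signal from lysate at 72 h. Screened in duplicate at 25 uM, then concentration-response for actives; fitting relative to DMSO.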

[12] = biological target: Bile acid receptor (Homo sapiens) (UniProt Q96RI1); assay: NVS_NR_hFXR_Antagonist: NovaScreen (NVS) Nuclear Receptor Binding Assay for human Farnesoid X Receptor Antagonism (FXR) (AID 2283350)
In short: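 Cell-free TR-FRET ligand-binding read-out on human FXR (NR1H4) in antagonist mode, measured 1 h after dosing. Primary screen in duplicate at 25 uM, actives retested in concentration series; signal loss scored versus DMSO.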

Measured: AC50

Estrogen receptor beta (Homo sapiens), sequence (Q92731 whole entry, looked up, the tested form may be a part): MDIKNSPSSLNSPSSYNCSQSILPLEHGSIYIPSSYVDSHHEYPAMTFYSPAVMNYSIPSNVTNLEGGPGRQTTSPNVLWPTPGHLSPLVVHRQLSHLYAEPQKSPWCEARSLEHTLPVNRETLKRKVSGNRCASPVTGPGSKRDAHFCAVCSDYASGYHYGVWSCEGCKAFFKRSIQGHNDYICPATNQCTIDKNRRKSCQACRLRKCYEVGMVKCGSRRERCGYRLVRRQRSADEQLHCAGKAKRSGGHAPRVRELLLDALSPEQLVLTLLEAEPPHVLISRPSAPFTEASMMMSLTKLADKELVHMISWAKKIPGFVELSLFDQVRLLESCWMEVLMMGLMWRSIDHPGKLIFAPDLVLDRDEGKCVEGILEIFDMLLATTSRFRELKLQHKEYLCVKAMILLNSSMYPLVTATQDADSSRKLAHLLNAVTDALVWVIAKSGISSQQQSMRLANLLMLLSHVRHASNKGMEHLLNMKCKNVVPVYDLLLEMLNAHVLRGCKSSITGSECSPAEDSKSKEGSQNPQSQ
chimpanzee Androgen Receptor (AR), AR (gene 747460), sequence (O97775 whole entry, looked up): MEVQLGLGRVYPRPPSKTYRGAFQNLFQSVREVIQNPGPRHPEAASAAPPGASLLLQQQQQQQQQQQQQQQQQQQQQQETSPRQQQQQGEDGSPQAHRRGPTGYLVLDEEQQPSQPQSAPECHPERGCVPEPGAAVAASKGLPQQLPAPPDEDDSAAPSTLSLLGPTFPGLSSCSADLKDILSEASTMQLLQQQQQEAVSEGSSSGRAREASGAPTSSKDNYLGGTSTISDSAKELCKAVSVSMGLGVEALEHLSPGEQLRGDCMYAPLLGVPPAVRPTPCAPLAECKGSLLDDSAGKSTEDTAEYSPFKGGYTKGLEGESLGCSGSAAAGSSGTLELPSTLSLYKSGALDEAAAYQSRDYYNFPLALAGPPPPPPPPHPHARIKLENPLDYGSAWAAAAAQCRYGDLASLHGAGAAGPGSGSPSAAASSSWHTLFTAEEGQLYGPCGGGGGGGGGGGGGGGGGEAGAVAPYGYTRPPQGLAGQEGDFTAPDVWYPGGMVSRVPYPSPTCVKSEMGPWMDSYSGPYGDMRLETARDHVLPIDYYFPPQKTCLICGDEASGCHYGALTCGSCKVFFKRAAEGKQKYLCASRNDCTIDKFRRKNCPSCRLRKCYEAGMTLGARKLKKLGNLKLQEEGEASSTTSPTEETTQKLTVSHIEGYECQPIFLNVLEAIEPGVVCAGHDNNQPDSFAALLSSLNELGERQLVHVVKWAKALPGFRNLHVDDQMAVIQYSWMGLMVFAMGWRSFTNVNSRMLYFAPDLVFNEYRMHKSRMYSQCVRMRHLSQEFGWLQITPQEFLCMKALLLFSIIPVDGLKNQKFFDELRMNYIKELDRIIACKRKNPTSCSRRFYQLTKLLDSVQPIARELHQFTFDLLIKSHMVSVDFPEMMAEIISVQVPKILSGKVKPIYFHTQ
Androgen Receptor/SRC-1 Co-activator, AR (gene 367), sequence (P10275 whole entry, looked up, the tested form may be a part): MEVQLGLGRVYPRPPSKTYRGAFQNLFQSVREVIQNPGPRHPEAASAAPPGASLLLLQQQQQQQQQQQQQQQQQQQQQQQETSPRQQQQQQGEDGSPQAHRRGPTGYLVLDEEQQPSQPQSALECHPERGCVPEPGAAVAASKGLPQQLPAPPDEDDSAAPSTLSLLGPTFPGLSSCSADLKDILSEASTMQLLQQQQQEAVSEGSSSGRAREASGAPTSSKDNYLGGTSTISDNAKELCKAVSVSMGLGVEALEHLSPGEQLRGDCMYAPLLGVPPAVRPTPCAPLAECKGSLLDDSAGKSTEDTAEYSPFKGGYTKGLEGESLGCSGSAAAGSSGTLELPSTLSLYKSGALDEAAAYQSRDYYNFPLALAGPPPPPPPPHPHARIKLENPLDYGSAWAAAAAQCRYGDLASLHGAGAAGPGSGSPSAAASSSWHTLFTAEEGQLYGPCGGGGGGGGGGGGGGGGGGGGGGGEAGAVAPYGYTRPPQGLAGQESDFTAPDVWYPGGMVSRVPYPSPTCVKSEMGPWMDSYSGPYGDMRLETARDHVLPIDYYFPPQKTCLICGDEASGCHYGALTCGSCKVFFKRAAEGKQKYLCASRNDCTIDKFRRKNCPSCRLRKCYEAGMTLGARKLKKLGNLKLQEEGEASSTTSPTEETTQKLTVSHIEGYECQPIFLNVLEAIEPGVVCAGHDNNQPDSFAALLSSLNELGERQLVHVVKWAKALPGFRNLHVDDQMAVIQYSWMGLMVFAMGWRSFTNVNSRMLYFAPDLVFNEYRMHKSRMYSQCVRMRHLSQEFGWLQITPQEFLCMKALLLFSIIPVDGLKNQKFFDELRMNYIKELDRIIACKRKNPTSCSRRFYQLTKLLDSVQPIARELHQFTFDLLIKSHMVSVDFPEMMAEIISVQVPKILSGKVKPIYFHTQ
bovine Estrogen Receptor (ER), ESR1 (gene 407238), sequence (P49884 whole entry, looked up): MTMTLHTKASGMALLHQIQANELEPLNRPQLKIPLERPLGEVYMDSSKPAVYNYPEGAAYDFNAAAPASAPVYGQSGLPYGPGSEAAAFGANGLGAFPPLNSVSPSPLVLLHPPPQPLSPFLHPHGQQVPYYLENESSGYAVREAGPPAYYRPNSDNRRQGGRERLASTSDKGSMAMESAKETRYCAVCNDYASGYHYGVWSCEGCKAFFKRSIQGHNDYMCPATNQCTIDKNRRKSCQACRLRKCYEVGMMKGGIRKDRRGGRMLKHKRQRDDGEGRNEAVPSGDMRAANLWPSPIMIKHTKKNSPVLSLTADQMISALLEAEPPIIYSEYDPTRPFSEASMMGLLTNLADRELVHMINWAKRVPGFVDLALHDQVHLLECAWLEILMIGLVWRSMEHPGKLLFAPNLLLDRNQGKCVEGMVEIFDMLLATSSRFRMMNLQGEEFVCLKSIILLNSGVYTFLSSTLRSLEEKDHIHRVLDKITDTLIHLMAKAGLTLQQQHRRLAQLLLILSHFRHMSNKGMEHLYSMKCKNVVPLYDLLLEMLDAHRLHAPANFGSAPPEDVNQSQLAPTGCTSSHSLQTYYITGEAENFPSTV
rat Peripheral-type Benzodiazepine Receptor (PBR), Tspo (gene 24230), sequence (P16257 whole entry, looked up): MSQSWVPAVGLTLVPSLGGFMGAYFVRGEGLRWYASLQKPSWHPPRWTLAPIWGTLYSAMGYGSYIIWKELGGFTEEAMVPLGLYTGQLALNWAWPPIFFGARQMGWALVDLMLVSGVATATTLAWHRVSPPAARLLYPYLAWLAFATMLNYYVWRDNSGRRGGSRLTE
Estrogen receptor (Homo sapiens), sequence (P03372 whole entry, looked up, the tested form may be a part): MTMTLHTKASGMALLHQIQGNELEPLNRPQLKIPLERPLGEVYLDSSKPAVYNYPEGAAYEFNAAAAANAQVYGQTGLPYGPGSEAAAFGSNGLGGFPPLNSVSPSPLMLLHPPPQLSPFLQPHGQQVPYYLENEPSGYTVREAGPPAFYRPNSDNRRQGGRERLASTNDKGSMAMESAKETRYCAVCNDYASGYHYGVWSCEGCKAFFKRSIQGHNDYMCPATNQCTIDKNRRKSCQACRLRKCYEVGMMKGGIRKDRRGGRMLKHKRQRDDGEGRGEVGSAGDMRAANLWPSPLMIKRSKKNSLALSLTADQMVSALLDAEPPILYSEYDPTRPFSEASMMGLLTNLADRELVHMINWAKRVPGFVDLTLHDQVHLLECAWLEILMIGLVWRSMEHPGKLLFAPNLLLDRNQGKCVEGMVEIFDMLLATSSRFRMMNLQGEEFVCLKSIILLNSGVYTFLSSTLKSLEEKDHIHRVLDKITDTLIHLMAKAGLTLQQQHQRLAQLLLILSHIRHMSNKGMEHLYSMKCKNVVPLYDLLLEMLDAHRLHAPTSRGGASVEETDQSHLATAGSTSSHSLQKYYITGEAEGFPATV
T1 sequence (P03372 whole entry, looked up, the tested form may be a part): as above
T1 sequence (Q92731 whole entry, looked up, the tested form may be a part): as the sequence (Q92731 whole entry, looked up, the tested form may be a part) above
Bile acid receptor (Homo sapiens), sequence (Q96RI1 whole entry, looked up): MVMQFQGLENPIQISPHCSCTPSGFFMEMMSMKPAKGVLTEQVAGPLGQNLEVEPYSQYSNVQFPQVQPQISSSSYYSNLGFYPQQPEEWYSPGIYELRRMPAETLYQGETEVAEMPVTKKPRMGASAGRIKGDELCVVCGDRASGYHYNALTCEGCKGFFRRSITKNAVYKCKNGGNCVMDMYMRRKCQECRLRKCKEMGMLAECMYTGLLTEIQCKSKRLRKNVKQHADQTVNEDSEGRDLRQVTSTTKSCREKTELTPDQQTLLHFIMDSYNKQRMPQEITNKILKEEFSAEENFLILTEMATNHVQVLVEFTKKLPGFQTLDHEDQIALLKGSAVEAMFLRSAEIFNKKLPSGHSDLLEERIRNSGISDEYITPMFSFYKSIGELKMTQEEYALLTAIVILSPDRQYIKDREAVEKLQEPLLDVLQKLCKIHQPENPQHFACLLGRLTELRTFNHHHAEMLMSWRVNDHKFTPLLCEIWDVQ

CCOP(=S)(OCC)SCn1nnc2ccccc2c1=O
active: [1] 9.51 µM

CO/N=C(/C(=O)OC)c1ccccc1COc1ccccc1C
inactive: [2] | [5] | [6]
active: [1] 0.947 µM | [3] 76.4 µM | [4] 50 µM

Cc1cc(C)c(C(=O)P(=O)(c2ccccc2)c2ccccc2)c(C)c1
inactive: [1]

CSC(C)(C)C=NO
inactive: NCBI gene 100848466 | [3] | [4]
active: [7] 4.44 µM

O=C(O)C1C(C(=O)O)C2(Cl)C(Cl)=C(Cl)C1(Cl)C2(Cl)Cl (centres undefined)
inactive: [3] | [4] | [8] | [9] | [10]

CCOC(=O)c1ccccc1C(=O)OCC
inactive: [3]

CCOP(=S)(OCC)SCSCC
inactive: [3] | [4] | [8] | [9] | [10]

c1cc2c3c(cccc3c1)CC2
inactive: [3] | [4] | [8] | [5] | [9] | [10]

O=C(CBr)OCc1ccccc1
inactive: [3] | [4] | [8] | [9] | [10]

O=C(O)CF
inactive: [11] | [3] | [4] | [8] | [9] | [10]

CCCCc1ccccc1
inactive: [3] | [12] | [4] | [8] | [9] | [10]

COC(N)=O
inactive: [3] | [4] | [8] | [9] | [10]

CCOc1ccc(C(C)(C)COCc2cccc(Oc3ccccc3)c2)cc1
inactive: [3] | [8] | [9] | [10]

O=P1(N(CCCl)CCCl)NCCCO1 (centres undefined)
inactive: [2] | [3] | [4] | [8] | [9] | [10]

CCOS(=O)(=O)OCC
inactive: [3] | [4] | [8] | [9]

c1nc[nH]n1
inactive: [2] | [3] | [4] | [8] | [9] | [10]

ClC(Cl)c1ccccc1
inactive: [3] | [4]

CCCCN(CC)C(=O)SCCC
inactive: [3] | [4] | [8] | [5] | [9] | [10]

CC(Cl)(Cl)C(=O)O
inactive: [2] | [3] | [4] | [8] | [9] | [10]

Cc1ccc(N)cc1N
inactive: [3] | [4] | [8] | [9] | [10]

O=[N+]([O-])c1ccc(Cl)c(Cl)c1
inactive: [3] | [4]

CC(C)(C)N(NC(=O)c1ccc(Cl)cc1)C(=O)c1ccccc1
inactive: [3] | [5] | [6] | [9] | [10]

[N-]=[N+]=[N-]
inactive: [3] | [4] | [5]

COCCOCCO
inactive: [3] | [4] | [8] | [10]

O=[N+]([O-])c1ccccc1
inactive: [2] | [3] | [4] | [8] | [9] | [10]

CCCCC(CC)COC(=O)c1c(Br)c(Br)c(Br)c(Br)c1C(=O)OCC(CC)CCCC (centres undefined)
inactive: [3] | [4] | [8] | [9] | [10]

CCC1(c2ccccc2)C(=O)N=C(O)NC1=O (centres undefined)
inactive: [3] | [8] | [10]

O=S1(=O)OCC2C(CO1)C1(Cl)C(Cl)=C(Cl)C2(Cl)C1(Cl)Cl (centres undefined)
active: [9] 86.8 µM
inactive: [11] | [3] | [4] | [8] | [10]

CN(C)C(=O)Cl
inactive: [3]

CCOC(=O)c1ccccc1N
inactive: [3] | [4] | [8] | [9] | [10]

O=NN1CCCC1
active: [3] 12.1 µM
inactive: [11] | [4] | [8] | [9] | [10]

O=c1ssc(Cl)c1Cl
inactive: [3] | [4] | [10]

c1ccc2c(c1)sc1ccccc12
inactive: [3] | [4]

Cc1ccc([N+](=O)[O-])cc1C
inactive: [3] | [8] | [9] | [10]

CCNc1nc(Cl)nc(NC(C)(C)C)n1
not listed: [1] | NCBI gene 100848466 | [7] | [11] | [12]
inactive: all other assays above

Cc1cccc(N)c1
inactive: [3] | [4]

CC(Cc1ccc(OCC(=O)O)cc1)NCC(O)c1csc(C(F)(F)F)n1 (centres undefined)
inactive: [3] | [4] | [9] | [10]

Cc1ccc(O)cc1C
inactive: [3] | [4] | [8] | [9] | [10]

FC(F)(F)c1ccc(Cl)cc1
inactive: [4] | [9] | [10]

CCN(CC)c1ccccc1
inactive: [3] | [4] | [8] | [5] | [6] | [9] | [10]

From PubChem BioAssay (EPA / NIEHS)
